Source: PubChem (National Center for Advancing Translational Sciences (NCATS))
Pf Dd2 growth: blocks in vitro growth of P. falciparum Dd2 | actives 4.3% (n = 120,000) | P. falciparum Dd2 growth, SYBR Green, 72 h | Potency, µM (titrated, usually from 28.9 µM), inactives show at the highest dose activity, negative = inhibition, most hits filed as inhibitors; active = well fitted inhibition curve with a large enough effect;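 also: plate controls were DMSO vehicle for no effect and reference drug for full effect; nearly all actives have a fitted effect of over 65% in size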
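Readout: SYBR Green fluorescence, 485 nm excitation, 535 nm emission, after ~16 h lysis at 37C. Before that, Dd2-infected red cells (2.5% hematocrit) grew 72 h with compound, 29 uM top final concentration.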
* hit, by the source's call; [ ] = another dose, or the depositor's remark. Shown is part of a subset that was picked to be rich in hits. Potency is read from the fitted curve at half-maximal effect.

O=C1CCN(C2CCOCC2)CCCC(c2nc(-c3cccnc3)no2)CCN1 (stereo not given) was read as Pf Dd2 growth -1%.
N=c1n(CCN2CCCCC2)c2ccccc2n1CC(O)COc1ccc(Cl)cc1Cl (stereo not given) was read as Pf Dd2 growth 1µM*.
COCC1CN(C(C)=O)CC12CCN(S(=O)(=O)c1cc(C)ccc1C)CC2 (stereo not given) was read as Pf Dd2 growth -21%.
For Cc1ccc(-c2nnc(Nc3cccc(O)c3)c3ccccc23)cc1S(=O)(=O)N1CCOCC1 the results were Pf Dd2 growth inactive.
For O=C(N[C@H]1C[C@H]2C(=O)NC[C@@H](CCC(=O)N3CCN(c4ccccc4)CC3)N2C1)c1ccco1 the results were Pf Dd2 growth -5%.
Screening Cc1ccc(-c2nc3ccccc3n3c(-c4ccccc4)c4c(=O)n(C)c(=O)n(C)c4c23)cc1 returned Pf Dd2 growth 62%.
Screening O=C(Nc1cccnc1)N1CCOC[C@H](Oc2ccc(C(F)(F)F)cc2)C1 returned Pf Dd2 growth -20%[44.1 µM].
`CC(=O)N1CCC(N2CC3(C2)C(=O)N(Cc2ccccc2Cl)C(=O)[C@@H]2C[C@@H](O)CN23)CC1` gave Pf Dd2 growth 7.1µM*.
`Cn1c(C(=O)N2CCCC(C(=O)N3CCN(c4ccccc4)CC3)C2)cc2sccc21` (stereo not given) gave Pf Dd2 growth -3%.
For COc1ccc(C(=O)N2CCC(C(=O)Nc3ccc(OC)cc3OC)CC2)cc1 the results were Pf Dd2 growth 52%.
O=C(c1cnccn1)N1C[C@@H]2OCC(=O)N(Cc3ccccc3)[C@@H]2C1 was read as Pf Dd2 growth 23%[44.1 µM].
For Cc1ccc(C(=O)N2CCC(n3cc(-c4nc(-c5ccccc5)no4)nn3)C2)cc1C (stereo not given) the results were Pf Dd2 growth -10%.
`O=C1c2[nH]nc(-c3ccccc3O)c2C(c2ccccc2F)N1Cc1cccnc1` (stereo not given) gave Pf Dd2 growth 10%.
Screening Cc1ccc(N2CC(c3noc(-c4cnccn4)n3)CC2=O)cc1 (stereo not given) returned Pf Dd2 growth 19%.
COc1ccc(C(=O)N[C@@H]2CCC[C@@H]2C(=O)NCCN(C)C)cc1 was read as Pf Dd2 growth 4%.
COc1ccc(N(Cc2cccs2)C(=O)c2ccc(OC)c(Cl)c2)cc1 was read as Pf Dd2 growth 3%.
COc1ccc(CCNC(=O)c2c[nH]n3c(=O)c(Cc4ccccc4Cl)c(C)nc23)cc1OC was read as Pf Dd2 growth 10µM*.
Screening CNC(=O)[C@@H]1CN(S(=O)(=O)c2cc(F)ccc2C)C[C@H]1C1CCN(C)CC1 returned Pf Dd2 growth -18%.
CCn1ccc(C(=O)N2CCc3c(nc(-c4ccc(OC)cc4)[nH]c3=O)C2)n1 was read as Pf Dd2 growth -29%.
`O=C1CCN(C(=O)CCCc2c[nH]c3ccccc23)CCCOCCN1` gave Pf Dd2 growth -21%.
For CN(C)S(=O)(=O)N1CCC2(CCCN(Cc3ccc(F)c(F)c3)C2=O)C1 (stereo not given) the results were Pf Dd2 growth -11%.
Screening COCc1nc(C2CCCN(C(=O)CC3CCCC3)C2)no1 (stereo not given) returned Pf Dd2 growth -2%.
CC(=O)NCC(=O)N1CC(F)(F)C[C@H]1c1nc(-c2ccccc2)no1 was read as Pf Dd2 growth 29%.
`CCCCN(CCC(=O)NCCCOC)C(=O)c1ccoc1` gave Pf Dd2 growth 6%.
Screening CCOC(=O)C1(Cc2ccccc2)CCCN(C(=O)c2ccccc2SC)C1 (stereo not given) returned Pf Dd2 growth -34%.
`COC(=O)c1ccc2c(c1)nc1n2[C@@H](CNC2CCCCC2)COC1` gave Pf Dd2 growth -1%[44.1 µM].
`CN1CC2(CCN(Cc3ccccc3)CC2)CC1C(=O)N1CCOCC1` (stereo not given) gave Pf Dd2 growth -30%.
Screening CC(C)N1C(=O)CO[C@H]2CCN(Cc3ccccc3)CC[C@@H]21 returned Pf Dd2 growth -25%[44.1 µM].
For O=C(NCCc1ccccc1)c1ccc(CSc2nc3ccncc3n2Cc2cccc(F)c2)cc1 the results were Pf Dd2 growth 4.5µM*.
For CCCS(=O)(=O)N1CCN(C2CCN(CCOC)C2=O)CC1 (stereo not given) the results were Pf Dd2 growth 16%.
Screening COc1cccc(-c2cc(-c3nc(C4CC(=O)N(C5CCCCC5)C4)no3)[nH]n2)c1 (stereo not given) returned Pf Dd2 growth 5µM*.
For Cc1nc2c(C(=O)NCCc3ccc(Cl)cc3)cnn2c(C)c1Cc1ccc(F)cc1 the results were Pf Dd2 growth -17%.
CC(C)c1noc(CC2CCN(C(=O)c3ccc(F)cc3)CC2)n1 was read as Pf Dd2 growth 17%.
For O=C(Cc1cccnc1)N1CCC(N2C(=O)C(O)C23CCCCC3)CC1 (stereo not given) the results were Pf Dd2 growth -22%.
Screening O=C1C2=C(Nc3ccccc3SC2c2ccc(Cl)c(Cl)c2)c2ccccc21 (stereo not given) returned Pf Dd2 growth 3.5µM*.
Screening COc1ccc(CN2C(=O)CO[C@H]3CN(C(C)C)C[C@H]32)cc1 returned Pf Dd2 growth inactive.
`Cn1cc(-c2nc(N3CCOCC3)cc3c2CN(c2ccccc2)C3=O)cn1` gave Pf Dd2 growth -8%[44.1 µM].
COc1ccc(CN2CC(CNc3ccccc3)C3(C2)CN(c2ccccc2)C3)cc1O (stereo not given) was read as Pf Dd2 growth 3.5µM*.
For COCCCNC(=O)c1ccc(Cn2c(SCc3cccc(C)c3)nc3cccnc32)cc1 the results were Pf Dd2 growth inactive.
Screening OC[C@]12CCCN[C@@H]1CCN(Cc1cccc(-c3ccccn3)c1)C2 returned Pf Dd2 growth inactive.
`Cc1ccc(NC(=O)CN2C(=O)CCSc3ccccc32)c(C)c1` gave Pf Dd2 growth 25%.
For CCOc1ccc(-c2cc(OC(=O)c3ccc(OC)cc3)c3c(C)oc(C)c3c(=O)c2)cc1 the results were Pf Dd2 growth 10µM*.
For COc1ccc([C@H](C)NC(=O)c2c(C)noc2-c2cc(OC)c(OC)c(OC)c2)cc1 the results were Pf Dd2 growth -3%.
For CC(C)C(=O)NCC(c1ccc2c(c1)OCO2)N1CCN(c2ccccc2)CC1 (stereo not given) the results were Pf Dd2 growth 7%.
COc1ccc(CN2CCOC[C@H](Oc3ccc(C(F)(F)F)cn3)C2)cc1 was read as Pf Dd2 growth -29%[44.1 µM].
Screening COc1ccc2c(c1)c(CN1C[C@@H](CO)[C@H](c3nc(C)no3)C1)cn2C returned Pf Dd2 growth 10µM*.
`O=C(Cn1ccc(=O)[nH]c1=O)N1CCN(Cc2ccccc2)CC(O)C1` (stereo not given) gave Pf Dd2 growth -4%.
For Cc1ccc(NC(=O)C2CCN(S(=O)(=O)c3cccc4nonc34)CC2)cc1C the results were Pf Dd2 growth 12%.
CC(=O)N1CCC2(CC1)CN(C(=O)N(C)C)Cc1ccccc1O2 was read as Pf Dd2 growth 6%.
Screening COc1ccccc1NC(=O)Cn1c(C)ccc(NS(=O)(=O)c2ccccc2)c1=O returned Pf Dd2 growth 1.4µM*.
Screening Cc1[nH]cnc1CN1CCNc2cc(Nc3ccccc3)ncc2C1 returned Pf Dd2 growth 8%[44.1 µM].
COc1ccc(-c2cc(C[C@H]3CNCC[C@H]3CC(=O)NCc3ccccc3OC)no2)cc1 was read as Pf Dd2 growth 10µM*.
`CCCS(=O)(=O)N1CCC2(CC1)C(OC)CN2c1cccc(F)c1` (stereo not given) gave Pf Dd2 growth inactive.
